The values that follow come from the supplement of paper PMC7695840.

Experiment [1] deals with Staphylococcus aureus MW2 delta-mecA (mecA-). Description: normalized GFP fluorescence (growth of mecA- strain) (fraction of control range); higher = more growth of mecA- strain. The following applies: compound concentration: 150 uM; cefoxitin: subinhibitory; fluorescent label: GFP. A digest of the protocol: (§1)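 Single-replicate 1536-well plates carried 150 μM compound (1.5% DMSO), onto which 5 µL/well of a 1:1 mix of pre-induced S. aureus MW2 cells was dispensed: gene-carrying cells tagged with DsRed and deletion cells tagged with GFP, in LB with a subinhibitory antibiotic dose set daily. Incubation ran 20 h at 37 °C, 90% humidity, unshaken, followed by DsRed (540/590) and GFP (485/520) reads. Per-plate scaling of each channel used single-strain control medians, and plates with high untreated ratios and rows with DsRed/GFP >10 were excluded.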

For experiment [2], the system named is Staphylococcus aureus MW2 (mecA+). The experiment in a line: normalized DsRed fluorescence (growth of mecA+ strain) (fraction of control range); higher = more growth of mecA+ strain. The settings on record: compound concentration: 150 uM; cefoxitin: subinhibitory; fluorescent label: DsRed. A digest of the protocol: as §1

Structures are written as SMILES. Structures can show the parent of a compound that is named as a salt.

For the compound `O=C(NC(Cc1cc(=O)[nH]c2ccccc12)C(=O)O)c1ccc(Cl)cc1` (stereo unspecified) [Rebamipide], the “normalized GFP fluorescence” value in experiment [1] was 0.175. In experiment [2], the “normalized DsRed fluorescence” value came out at 0.942.
The like results for `Cc1oncc1C(=O)Nc1ccc(C(F)(F)F)cc1` were, in that order, 0.0504 and 1.25.
`CC(C)Oc1ccc2c(=O)c(-c3ccccc3)coc2c1` [Ipriflavone]: in experiment [1], the “normalized GFP fluorescence” value came out at 0.362. For the same compound, the “normalized DsRed fluorescence” value in experiment [2] came out at 0.57.
`C[N+]1(C)[C@@H]2CC[C@H]1C[C@@H](OC(=O)C(O)c1ccccc1)C2` (stereo partly specified): the “normalized GFP fluorescence” value in experiment [1] came out at 0.29. In addition, the “normalized DsRed fluorescence” value in experiment [2] came to 0.71.
Consider `Nc1nc(=O)c2nc(CNc3ccc(C(=O)N[C@@H](CCC(=O)O)C(=O)O)cc3)cnc2[nH]1`, for which the “normalized GFP fluorescence” value in experiment [1] amounted to 0.21. In addition, the “normalized DsRed fluorescence” value in experiment [2] turned out to be 0.831.
Taken in the same sequence, the figures for `OCC(S)CS` (stereo unspecified) were 0.185 and 0.549.
The like results for `CCCCNC(=O)NS(=O)(=O)c1ccc(C)cc1` were, in that order, 0.18 and 0.588.
Take `CC[C@H](C)C(=O)O[C@H]1C[C@@H](C)C=C2C=C[C@H](C)[C@H](CC[C@@H]3C[C@@H](O)CC(=O)O3)[C@H]21`: the “normalized GFP fluorescence” value in experiment [1] came to 0.345. The “normalized DsRed fluorescence” value in experiment [2] is 0.697.
Taken in the same sequence, the figures for `Nc1ccc(S(=O)(=O)Nc2nccs2)cc1` were 0.273 and 1.4.
Taken in the same sequence, the figures for `CN(CCOc1ccc(NS(C)(=O)=O)cc1)CCc1ccc(NS(C)(=O)=O)cc1` [Dofetilide (Tikosyn)] were 0.244 and 1.28.
The like results for `COCCCOc1ccnc(C[S+]([O-])c2nc3ccccc3[nH]2)c1C` (stereo unspecified) were, in that order, 0.186 and 0.865.
With `NC[C@@H]1O[C@H](O[C@H]2[C@@H](O)[C@H](O[C@@H]3[C@@H](O)[C@H](N)C[C@H](N)[C@H]3O[C@H]3O[C@H](CN)[C@@H](O)[C@H](O)[C@H]3N)O[C@@H]2CO)[C@H](N)[C@@H](O)[C@@H]1O`, in experiment [1], the “normalized GFP fluorescence” value turned out to be 0.217. The “normalized DsRed fluorescence” value in experiment [2] turned out to be 0.718.
The like results for `CC(C)C(=O)Oc1ccc(CO)cc1[C@H](CCN(C(C)C)C(C)C)c1ccccc1` [Fesoterodine fumarate (Toviaz)] were, in that order, 0.00662 and 1.38.
With `Clc1ccc2c(c1)CCc1cccnc1C2=C1CCNCC1` [Desloratadine], in experiment [1], the “normalized GFP fluorescence” value stood at 0.102. Also, in experiment [2], the “normalized DsRed fluorescence” value turned out to be 0.936.
For the compound `C[C@@H]1C[C@H]2[C@@H]3C[C@H](F)C4=CC(=O)C=C[C@]4(C)[C@@]3(F)[C@@H](O)C[C@]2(C)[C@@]1(O)C(=O)CO`, in experiment [1], the “normalized GFP fluorescence” value is 0.766. In experiment [2], the “normalized DsRed fluorescence” value amounted to 0.847.
For `CC(C)(O)c1ccccc1CC[C@@H](SCC1(CC(=O)O)CC1)c1cccc(/C=C/c2ccc3ccc(Cl)cc3n2)c1`, the “normalized GFP fluorescence” value in experiment [1] was -0.0136. For the same compound, in experiment [2], the “normalized DsRed fluorescence” value stood at 0.632.
In the case of `O=C1CCC(N2C(=O)c3ccccc3C2=O)C(=O)N1` (stereo unspecified), the “normalized GFP fluorescence” value in experiment [1] was 0.261. Further, in experiment [2], the “normalized DsRed fluorescence” value came to 0.635.
The like results for `Nc1nc(N)c2nc(-c3ccccc3)c(N)nc2n1` were, in that order, 0.0839 and 1.75.
Taken in the same sequence, the figures for `Cc1cnc(C(=O)NCCc2ccc(S(=O)(=O)NC(=O)NC3CCCCC3)cc2)cn1` were 0.553 and 0.734.
The like results for `CC(=O)Nc1cccc(-n2c(=O)n(C3CC3)c(=O)c3c(Nc4ccc(I)cc4F)n(C)c(=O)c(C)c32)c1` were, in that order, 0.179 and 1.12.
For `CCOc1ccc(NC(C)=O)cc1`, the “normalized GFP fluorescence” value in experiment [1] amounted to 0.419. Besides, the “normalized DsRed fluorescence” value in experiment [2] amounted to 0.668.
The like results for `O=C(CCBr)N1CCN(C(=O)CCBr)CC1` were, in that order, 0.631 and 0.794.
The like results for `Cc1nc(=O)c2cc(CN(C)c3ccc(C(=O)N[C@@H](CCC(=O)O)C(=O)O)s3)ccc2[nH]1` [Raltitrexed (Tomudex)] were, in that order, 0.657 and 0.532.
The like results for `O=C(O)CCCC[C@@H]1SC[C@@H]2NC(=O)N[C@@H]21` were, in that order, 0.414 and 0.604.
In the case of `NC(=O)[C@@H]1CCCN1C(=O)[C@H](Cc1c[nH]cn1)NC(=O)[C@@H]1CCC(=O)N1`, the “normalized GFP fluorescence” value in experiment [1] turned out to be 0.621. Moreover, in experiment [2], the “normalized DsRed fluorescence” value is 0.766.
On to `CCS(=O)(=O)N1CC(CC#N)(n2cc(-c3ncnc4[nH]ccc34)cn2)C1`, for which the “normalized GFP fluorescence” value in experiment [1] worked out at 0.236. Further, the “normalized DsRed fluorescence” value in experiment [2] stood at 1.85.
Taken in the same sequence, the figures for `CCCC(=O)OCOC(=O)C1=C(C)NC(C)=C(C(=O)OC)C1c1cccc(Cl)c1Cl` (stereo unspecified) [Cleviprex (Clevidipine)] were 0.13 and 0.595.
In the case of `CC[C@@H](CO)NCCN[C@@H](CC)CO`, the “normalized GFP fluorescence” value in experiment [1] amounted to 0.377. The “normalized DsRed fluorescence” value in experiment [2] turned out to be 0.991.
Taken in the same sequence, the figures for `Clc1ccc(CCC(Cn2ccnc2)Sc2c(Cl)cccc2Cl)cc1` (stereo unspecified) were -0.00294 and 0.01.
Taken in the same sequence, the figures for `CCCCCCCCCC(=O)N[C@@H](Cc1c[nH]c2ccccc12)C(=O)N[C@H](CC(N)=O)C(=O)N[C@@H](CC(=O)O)C(=O)N[C@@H]1C(=O)NCC(=O)N[C@@H](CCCN)C(=O)N[C@@H](CC(=O)O)C(=O)N[C@H](C)C(=O)N[C@@H](CC(=O)O)C(=O)NCC(=O)N[C@H](CO)C(=O)N[C@@H]([C@H](C)CC(=O)O)C(=O)N[C@@H](CC(=O)c2ccccc2N)C(=O)O[C@@H]1C` [Daptomycin] were 0.013 and 0.064.
Taken in the same sequence, the figures for `CC(C)c1nc(CN(C)C(=O)N[C@H](C(=O)N[C@@H](Cc2ccccc2)C[C@H](O)[C@H](Cc2ccccc2)NC(=O)OCc2cncs2)C(C)C)cs1` [Ritonavir] were 0.0352 and 1.01.
On to `C[N+](C)(C)CC(=O)O`, for which the “normalized GFP fluorescence” value in experiment [1] was 0.229. In experiment [2], the “normalized DsRed fluorescence” value was 0.899.
For `CCCCCC(C)N` (stereo unspecified), the “normalized GFP fluorescence” value in experiment [1] was determined as 0.403. The “normalized DsRed fluorescence” value in experiment [2] was found to be 0.663.
Take `CCN(CCCCOC(=O)c1ccc(OC)c(OC)c1)C(C)Cc1ccc(OC)cc1` (stereo unspecified): the “normalized GFP fluorescence” value in experiment [1] turned out to be 0.41. In addition, the “normalized DsRed fluorescence” value in experiment [2] stood at 0.559.
Taken in the same sequence, the figures for `C[C@H](NCc1ccc(OCc2cccc(F)c2)cc1)C(N)=O` were 0.957 and 0.675.
The like results for `CCOc1ccc(Cc2cc([C@@H]3O[C@H](CO)[C@@H](O)[C@H](O)[C@H]3O)ccc2Cl)cc1` [Dapagliflozin] were, in that order, 0.454 and 0.557.
The like results for `CCCS(=O)(=O)Nc1ccc(F)c(C(=O)c2c[nH]c3ncc(-c4ccc(Cl)cc4)cc23)c1F` [Vemurafenib (PLX4032)] were, in that order, 0.416 and 0.489.
For `Cc1cc(CC(=O)O)n(C)c1C(=O)c1ccc(Cl)cc1`, in experiment [1], the “normalized GFP fluorescence” value stood at 0.288. Besides, the “normalized DsRed fluorescence” value in experiment [2] worked out at 0.63.
As to `NC(N)=Nc1nc(CSCC/C(N)=N/S(N)(=O)=O)cs1`, in experiment [1], the “normalized GFP fluorescence” value turned out to be 0.53. The “normalized DsRed fluorescence” value in experiment [2] was found to be 0.755.
Consider `COc1ccc(CC(C)NCC(O)c2ccc(O)c(NC=O)c2)cc1` (stereo unspecified) [Formoterol hemifumarate], for which the “normalized GFP fluorescence” value in experiment [1] amounted to 0.777. For the same compound, in experiment [2], the “normalized DsRed fluorescence” value turned out to be 0.699.
Take `O=C1c2cccc3c2[C@H](CCC3)CN1[C@@H]1CN2CCC1CC2` [Palonosetron HCl]: the “normalized GFP fluorescence” value in experiment [1] came to 0.203. Moreover, the “normalized DsRed fluorescence” value in experiment [2] worked out at 0.709.
On to `CCc1nc(N)nc(N)c1-c1ccc(Cl)cc1`, for which the “normalized GFP fluorescence” value in experiment [1] was 0.211. In addition, the “normalized DsRed fluorescence” value in experiment [2] is 0.879.
On to `Cc1cn(-c2cc(NC(=O)c3ccc(C)c(Nc4nccc(-c5cccnc5)n4)c3)cc(C(F)(F)F)c2)cn1` [Nilotinib (AMN-107)], for which the “normalized GFP fluorescence” value in experiment [1] amounted to 0.547. In experiment [2], the “normalized DsRed fluorescence” value was 0.566.
Take `O=c1[nH]c(=O)n([C@H]2C[C@H](O)[C@@H](CO)O2)cc1I` [Idoxuridin]: the “normalized GFP fluorescence” value in experiment [1] turned out to be 0.512. Besides, the “normalized DsRed fluorescence” value in experiment [2] amounted to 0.959.
For the compound `CC(C)OC(=O)OCOP(=O)(CO[C@H](C)Cn1cnc2c(N)ncnc21)OCOC(=O)OC(C)C` [Tenofovir Disoproxil Fumarate], in experiment [1], the “normalized GFP fluorescence” value was 0.238. Further, the “normalized DsRed fluorescence” value in experiment [2] stood at 0.514.
Taken in the same sequence, the figures for `CNS(=O)(=O)CCc1ccc2[nH]cc(C3CCN(C)CC3)c2c1` [Naratriptan HCl] were 0.395 and 0.662.
The like results for `CC(=O)c1ccc(S(=O)(=O)NC(=O)NC2CCCCC2)cc1` were, in that order, 0.35 and 0.729.
Taken in the same sequence, the figures for `C#C[C@]1(O)CC[C@H]2[C@@H]3CCC4=Cc5oncc5C[C@]4(C)[C@H]3CC[C@@]21C` were 0.414 and 0.779.
